# Results taken from the supplement of paper PMC6555819.
# Test system: VDR:RXRa (NR concentration 270 nM, RXRa partner concentration 90 nM)
# Assay: PBM binding z-score (relative to random genomic background probes); higher = stronger binding; sequences stand for … in GC…GCGATTGACAGCGTAGAATGAAGG
# Procedure: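 Protein-binding microarray (Agilent 4x180K custom design, double-stranded 60-nt probes: 5' GC cap, 34-nt variable region, 24-nt constant primer region; full probe sequence given). Purified or IVT nuclear receptor:RXRα heterodimers (3:1 NR:RXRα, mostly 270:90 nM) or homodimers were incubated for 1 h in PBS with 2% milk and no ligand, then detected with Alexa488 antibodies. Fluorescence from o1-orientation probes (~5 replicates averaged) was converted to z-scores against 500 random hg19 background probes. Variable regions are seed direct-repeat (DR0–DR5) sites, all their single-nucleotide variants and half-site ablations.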
row,Sequence,PBM binding z-score
1,AATACAGGTTCACTAGGCCAGAGTAGGTACGAAT,3.2
2,CAGCCTAGGTCAGGGCCAGTACAGGAGGAACGTT,0.635
3,TCATATAGGTAACAGGTGAAAGTCGGTGTGGTAA,0.96
4,CGAACTACGTCATTGACAGGACAGTGAATAGTAA,-0.122
5,ATCTATAGGTAAAGTTCAGTGAAAGATCGATAGA,1.65
6,TTACCAAGGTGAGCTAAGGTCGTTGATCCAACTC,3.13
7,CCCTACGGGTCACTCCAGGTTATAGCATCGGAGT,4.12
8,ATCTCTAGGGAACCAAGTTCAGTGAATGCCGAAC,2.1
9,CCAGACAGGTGAGAAGGTAACGCAGCCTCGATTA,-0.101
10,CTCGAAAGGTCGTGCTCAGGTGAGTCTACCAAAC,3.35
11,ACTATTAGTTGAGACGAGGGCAGCCGATAGGTTG,0.339
12,TTACCAAGGTGAAGGACGTTGATCCCTCTGTAGA,0.111
13,GCTTGTGGATCAAGGTTAAGAAAGACTAAGCTAA,0.111
14,TCTTGTAGATGAAGCAGGTTAAGAAAGCCTGAGT,0.456
15,AGAATGAGGTTATTAAGATCGGGGAATTGCGGTC,1.98
16,TCGAGTAGGTTAGGGGCATTTAGAATGGCGTCGA,0.556
17,AGAATGAGGTTACCAAAGATCGGGGAAACGCTTG,1.3
18,GCTCCTAGGTCAGGTTGGTCAGCTAACGGGTACG,0.913
19,CGTCCAAGGTCAAGGTCAGTGCAAGAGACTCGAA,5.5
20,TAGCCTAAGTCATTCAGGGGCCAGTATAGAAAGC,-0.0562

row,Sequence,PBM binding z-score
1,CCGACTGGGGCAAAGGTTACCAAACTCAGTACGA,1.91
2,ATCTGTAGGTAAGACTCAGTTCAGTGAAGAACGC,0.82
3,TCTTGTAGATCAAAGGTTATGAAAGCCGAAGCCT,1.25
4,TCTGCTAGGTCAGTTGGTCAGCGAACGAGCTGCC,0.114
5,TTTTGTAGATCAATAGAGGTTAAGAAAGTGCGCT,2.09
6,AGAATGTGGTTATTAAGATCAGGGAATTGCGGTC,0.251
7,CAAACTAGGTCAAAGGTGAAAGTCGAGCCAACCA,4.04
8,GCATAGAGGTAATACAAGGTGAAAGTCCGATTGT,0.566
9,AGTCGAAGTTCACTAGGTAACGTAAGATTCAGCT,2.44
10,ATCTCTAGGTAACCAAGTTCAGCGAATGCCGAAC,4.31
11,GGAACGAAGGCAAAGTTGATAGCATCTGTCGACG,-0.832
12,TTACCAAGGTGTAAGGTCGTTGATGCACGCCTTG,1.08
13,CGAACTAGGTCAGAACAGGACAGTGAGGGATGAT,0.739
14,AGTATGAGGTTAAGATCAGGGAAACAGAATACAT,1.18
15,TTACCAAGGTGAAAGGTCGTTGATGCACGCCTTG,3.14
16,TAGCCTAGGTCATTCACGGGCCAGTATAGAAAGC,2.28
17,ACTAGCAGGCCAAGGTTGGGTCACTCAAACAAAG,0.381
18,TGTTGTAGATCAGCAGGTTAAGAAAGCTGGCCAA,-0.372
19,ATACCAAGGTAATCGTGAGGTCGTTGATACTAAC,3.1
20,TCATATAGGTAATACAGGTGAAAATCGGCATCTA,1.32
